# Source: PubChem
# A selection: hits, their analogues and other compounds. The true share with any hit is near 21%.
# RORgamma inh: qHTS for inhibitors of ROR gamma transcriptional activity; Drosophila S2 Gal4-RORgamma UAS-luciferase reporter, 20 h; Potency, µM (highest dose often 53.6 µM), usual class: inhibitors; actives 5.4% (n = 310,000); AID 2551, 2010; note: nearly all actives have a fitted effect of over 60% in size
# Target sequence (P51450 whole entry, looked up, the tested form may be a part): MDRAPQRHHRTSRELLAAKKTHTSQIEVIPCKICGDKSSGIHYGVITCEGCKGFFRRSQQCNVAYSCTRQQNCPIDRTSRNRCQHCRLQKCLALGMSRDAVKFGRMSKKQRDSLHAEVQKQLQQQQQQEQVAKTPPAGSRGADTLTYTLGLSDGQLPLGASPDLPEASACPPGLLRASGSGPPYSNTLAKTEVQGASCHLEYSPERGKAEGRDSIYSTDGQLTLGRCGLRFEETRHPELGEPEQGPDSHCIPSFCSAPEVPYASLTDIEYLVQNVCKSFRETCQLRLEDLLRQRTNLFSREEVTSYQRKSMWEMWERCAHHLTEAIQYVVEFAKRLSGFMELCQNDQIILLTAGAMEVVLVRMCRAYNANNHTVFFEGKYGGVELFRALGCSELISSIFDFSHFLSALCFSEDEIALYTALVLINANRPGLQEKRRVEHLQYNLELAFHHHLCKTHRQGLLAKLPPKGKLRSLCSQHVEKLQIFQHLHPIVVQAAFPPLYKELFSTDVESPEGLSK
#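 Schneider cells (Drosophila), stable Gal4 DBD–ROR gamma + UAS-luc; 1 hr cmpd preincubation; Cu2+ induction 700 uM final; 20 hr ambient; luminescence.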
# ELG1 repair inh: qHTS screen for small molecules that inhibit ELG1-dependent DNA repair in human embryonic kidney (HEK293T) cells expressing luciferase-tagged ELG1; AID 504467, 2011; actives 2.3% (n = 330,000); HEK293T ELG1-luciferase reporter, luminescence, 16 h; DNA damage induced by 5-fluorouridine; Potency, µM (titrated, usually from 46.1 µM), actives largely listed as inhibitors; note: nearly all actives have a fitted effect of over 55% in size
#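 Quantitative HTS, concentration-response format. 2,000 cells/well co-treated with 5-fluorouridine and compound, 16 hr in 5% CO2 at 37 °C; ONE-Glo luminescence read after 30 min.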
# TDP1 cell noCPT: qHTS for Inhibitors of human tyrosyl-DNA phosphodiesterase 1 (TDP1): qHTS in cells in absence of CPT; DT40 Tdp1-/- hTDP1 cells, no CPT, ATP luminescence, 48 h; Potency, µM (highest dose often 46.2 µM), most hits filed as inhibitors; actives 15% (n = 420,000); AID 686978, 2013; note: nearly all actives have a fitted effect of over 55% in size
#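 A cellular qHTS used chicken DT40 cells lacking endogenous Tdp1 but carrying stably transfected human TDP1. Compounds were applied without camptothecin, and cell growth kinetics were judged by ATP-dependent luminescence after ≥48 hr.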
# IL1B secr inh: qHTS for Inhibitors of Inflammasome Signaling: IL-1-beta AlphaLISA Primary Screen. THP-1 LPS/ATP IL-1B secretion, AlphaLISA, 16 h; active compounds read low. AID 743279, 2014. actives 4.7% (n = 360,000). activity change, % at 57.5 µM; in the data active = activity change below about -50%; inconclusive = mostly about -30% to -49%
#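 THP-1 cells pretreated 1 hr with compounds (up to 57.5 uM final), then stimulated with LPS (250 ng/mL final) plus ATP (1.25 mM final); secreted IL-1B measured by AlphaLISA after 16 hr, decreased signal indicating inhibition.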
# VP16 counter: VP16 counterscreen qHTS for inhibitors of ROR gamma transcriptional activity. Drosophila S2 Gal4-VP16 UAS-luciferase, luminescence, 20 h. Potency, µM (titrated, usually from 53.6 µM), most hits filed as inhibitors. actives 3.5% (n = 310,000). AID 2546, 2010;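 note: Gal4-VP16 expression switched on by copper sulfate through the metallothionein promoter; nearly all actives have a fitted effect of over 50% in size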
# TDP1 cell CPT: qHTS for Inhibitors of human tyrosyl-DNA phosphodiesterase 1 (TDP1): qHTS in cells in presence of CPT | chicken DT40 Tdp1-/-;hTDP1 cells + 20 nM CPT, ATP luminescence, 48 h | Potency, µM (top dose mostly 46.2 µM), most hits filed as inhibitors | actives 12% (n = 420,000); note: nearly all actives have a fitted effect of over 55% in size
#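 Chicken DT40 Tdp1-/- cells stably complemented with human TDP1 were seeded at 400 cells/well in medium containing 20 nM camptothecin, exposed to pin-transferred compounds, and grown at 37 °C for at least 48 hr. Viability was read as ATP luminescence.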
# Hits are given with their value; n = inactive; u = inconclusive; x = no result shown; [ ] = remark or other dose. Unless noted, calls come from the whole dose curve; as a rule, active = well fitted curve in the direction sought with a large enough effect; inconclusive = small, poorly fitted or top-dose-only effect, or another doubt; inactive = no such curve, though single readings can be large; an effect the other way counts as inactive or inconclusive.
SMILES,RORgamma inh,ELG1 repair inh,TDP1 cell noCPT,IL1B secr inh,VP16 counter,TDP1 cell CPT
COc1ccc(NC(=O)COC(=O)C2CCC2)cc1Cl,n,n,n,n,n,n
CC(=O)Nc1ccc(NC(=O)C2CC(=O)N(c3cccc(Cl)c3)C2)cc1 (stereo not drawn),n,n,u,n,n,u
COc1cc(C=C(C#N)c2ccc([N+](=O)[O-])cc2)ccc1O,x,x,u,n,x,u
CNC(=O)C[C@H]1C(=O)N(CCc2ccccc2)C[C@@H]1C,x,x,n,n,x,n
COc1ccc(S(=O)(=O)N[C@@H](CSCc2ccccc2)C(=O)O)cc1,n,n,n,n,n,n
COc1cc(NC(=O)C2=C(C)OCCS2)c(Cl)cc1C(=O)NCCN(C)C,n,n,n,-83,n,n
COCCNC(=O)/C(C#N)=C/c1c(N2CCCCCC2)nc2c(C)cccn2c1=O,n,n,14.6µM,n,n,u
CCCC(=O)C1=C(c2ccc(C)c(C)c2)N(C(=O)CCC)n2c(CC)nnc2S1,x,x,23µM,x,x,u
Cc1ccc(NS(=O)(=O)c2ccc(-n3cccn3)cc2)nc1,n,n,n,n,n,n
C[C@@]12C[C@@H](O)[C@H]3[C@@H](CCC4=CC(=O)CC[C@]43C)[C@H]1CC[C@H]2C(=O)CO,n,x,x,x,n,x
CN(CC(=O)Nc1ccccc1Cl)C(=O)COC(=O)Cc1c(F)cccc1Cl,10µM,n,n,n,u,n
Clc1ccccc1N1CCN(c2ncnc3nc[nH]c23)CC1,n,n,n,n,n,n
C=CCOc1c(/C=N\NC(N)=O)cccc1OC,n,n,n,n,n,n
O=S1(=O)CC(N2CCSCC2)CN1Cc1cn(Cc2ccc(Cl)cc2)nn1 (stereo not drawn),x,x,n,n,x,n
CCOc1ccc2c(c1)sc(=NC(=O)C1CC1)n2C,n,x,n,n,n,n
C/C(=N\OC(=O)NC1CCCCC1)c1sc(-c2ccccc2)nc1C,u,u,21µM,u,u,26µM
COc1cccc(N2CCN(C(=O)CCCCCNc3nc(=S)[nH]c4ccccc34)CC2)c1,8.9µM,18µM,9.2µM,-175,u,4.6µM
COC(=O)c1cc(NC(=O)c2ccc(OC)cc2)c(=O)oc1C,n,u,n,n,n,n
CSCC[C@@H]1NC(=O)C/C=C\[C@@H](C)COC(=O)[C@@H](CCSC)NC(=O)C/C=C\[C@@H](C)COC1=O,n[10 µM],x,x,x,n[10 µM],x
O=C(NC(c1ccc(-c2ccccc2)cc1)c1cnccn1)C1CCN(CCCOc2ccccc2)CC1 (stereo not drawn),x,x,13µM,n,x,23µM
COc1ccc(C2C=C(c3ccc(Cl)cc3)Nc3nc(NC(=O)CCC(=O)O)nn32)cc1 (stereo not drawn),x,x,n,x,x,n
Cc1ccc(C(=O)NC(=S)Nc2ccc(-c3ccc(CO)o3)cc2)cc1,u,u,10µM,n,n,u
O=C(CSc1nnc(-c2ccccc2)c(-c2ccccc2)n1)NCc1ccco1,n,23µM,23µM,n,n,u
CC(=O)Nc1cc(-c2cccc(C(=O)NCCO)c2)cn2c(-c3ccc(F)c(Cl)c3)cnc12,x,x,23.1µM,n,x,29.1µM
N#Cc1nc(N2CCCCC2)nc(N2CCCCC2)n1,x,x,13µM,x,x,u
SMILES,RORgamma inh,ELG1 repair inh,TDP1 cell noCPT,IL1B secr inh,VP16 counter,TDP1 cell CPT
Cc1ncnc(N)c1CCCNc1ccccc1,x,x,u,n,x,n
Cc1cccc(C)c1NC(=O)CN(C)C(=O)CSC(=S)N1CCCC1,x,n,n,n,x,n
CCOC(=O)c1c(N)sc2c1CCN(Cc1ccccc1)C2,n,x,15µM,x,n,u
CCC(Sc1nc2c(sc3ccccc32)c(=O)n1CCc1ccc(OC)c(OC)c1)C(=O)N(CC)CC (stereo not drawn),x,x,5.8µM,x,x,6.5µM
NC(=O)c1nsnc1-c1ccccc1O,22.4µM,n,n,n,n,n
COc1ccc(Nc2nc(-c3cccs3)cs2)c(OC)c1,n,u,n,n,n,n
CC(C)OCCCNC(=O)c1ccc(-n2c(-c3ccccc3)cc3c2CCCC3)cc1,x,x,16µM,x,x,u
COc1cc(N)c(Cl)cc1C(=O)OCC(=O)NC(=O)NCc1ccco1,x,n,n,n,x,n
CN(CC(=O)Nc1cccc(F)c1)C(=O)C1CCN(S(=O)(=O)c2ccc3c(c2)OCCO3)CC1,x,n,u,n,x,u
Cn1nc(NC(=O)C(F)(F)F)c2ncc(-c3ccccc3)nc21,x,x,u,n,x,n
Cc1ccc(-c2c3c(=O)n(C)c(=O)n(C)c3c3n2-c2ccccc2NC3c2ccc(C)cc2O)cc1 (stereo not drawn),x,x,21µM,x,x,21µM
Cc1ccccc1Cn1ccn(-c2ccc(F)c(F)c2)c(=O)c1=O,x,x,n,x,x,n
CC(=O)OC[C@@H]1O[C@@H](O/N=C2/C[C@@H](O)[C@@H](O)[C@@H]3[C@@H]4C(=O)N([C@@H](C)c5ccccc5)C(=O)[C@H]4CC[C@H]23)[C@H](OC(C)=O)[C@H](OC(C)=O)[C@@H]1OC(C)=O,n[10 µM],x,x,x,n[10 µM],x
CCC(C)[C@H](NC(=O)N1CC(=O)Nc2ccccc21)C(=O)Nc1ccccc1C (stereo partly drawn),n,n,u,n,n,16µM
CCc1ccc(C2CC(c3cccc(Cl)c3)n3nc(N)nc3N2)cc1 (stereo not drawn),n,n,15µM,x,u,15µM
